Measured potencies and affinities stand elsewhere.
Experiments:
[1] = tested on: Klebsiella pneumoniae; conditions: Concentration 32 ug.mL-1; ASSAY_TEST Inhibition of Bacterial Growth; detection method Absorption (OD600); MEDIA CAMHB; plate type 384well; NBS; CORNING #3640; time 18 hr
[2] = tested on: Candida albicans; conditions: 32 ug/mL
[3] = tested on: Cryptococcus neoformans; conditions: Concentration 32 ug.mL-1; ASSAY_TEST Inhibition of Fungal Growth; detection method Resazurin; Absorption (OD600-OD570); plate type 384well; NBS; CORNING #3640

| SMILES | Inhibition [1] | Inhibition [2] | Inhibition [3] |
| --- | --- | --- | --- |
| Clc1ccc(Cn2c(-c3cscn3)nc3ccccc32)cn1 | 12.39% | 0.69% | -39.39% |
| Clc1ccc2c(c1)nc(-c1cscn1)n2Cc1ccc(Cl)nc1 | -1.17% | 2.99% | -29.64% |
| Clc1ccc(Cn2c(-c3cscn3)nc3c(Cl)cccc32)cn1 | 14.39% | 1.41% | -19.98% |

— ChEMBL document CHEMBL4513154, “CO-ADD screening of Jain University (India) compounds”
